Among all 5,500 compounds or so, about 2,000 (36%) were called active. Another 18% or so got no clear call; they are omitted. No stated cut-off is given here; in the data, active means normalized growth mostly below about 0.91 (no sharp cut-off); inconclusive means no clear call, values can overlap the other calls; inactive means mostly above about 0.92. The list shows a part of the results.
Experiment: chemical genetic growth profiling, strain panel (AID 1159580);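 further: tested at 20 µM; growth read once vehicle control cultures reached saturation at 30 °C; 1 = growth at the plate median or of vehicle wells; lower values mean less growth of the strain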
Settings: growth OD

Measured: normalized growth

CCOC(=O)[C@H](CCc1ccccc1)N[C@@H](C)C(=O)N1[C@H](C(=O)O)C[C@@H]2CCC[C@@H]21
inactive: S. cerevisiae deletion strains, locus YJR075W, strain HOC1, active compounds read low 0.998 | S. cerevisiae deletion strains, locus YKL009W, strain mrt4, active compounds read low 1.01 | S. cerevisiae deletion strains, locus YKL068W, active compounds read low 1.02 | S. cerevisiae deletion strains, locus YKL085W, strain MDH1 (second series), active compounds read low 1.02 | S. cerevisiae deletion strains, locus YKL085W, strain MDH1, active compounds read low 1.02 | S. cerevisiae deletion strains, locus YKL160W, strain elf1, active compounds read low 0.981 | S. cerevisiae deletion strains, locus YKL190W, strain CNB1, active compounds read low 1.01 | S. cerevisiae deletion strains, locus YKR001C, strain vps1, active compounds read low 1.02 | S. cerevisiae deletion strains, locus YKR026C, strain gcn3, active compounds read low 0.98 | S. cerevisiae deletion strains, locus YKR091W, strain srl3, active compounds read low 0.985 | S. cerevisiae deletion strains, locus YLL001W, strain dnm1, active compounds read low 0.989 | S. cerevisiae deletion strains, locus YLL026W, active compounds read low 0.991 | S. cerevisiae deletion strains, locus YLL041C, strain sdh2, active compounds read low 0.982 | S. cerevisiae deletion strains, locus YLR027C, strain aat2, active compounds read low 0.992 | S. cerevisiae deletion strains, locus YLR039C, strain RIC1, active compounds read low 1.06 | S. cerevisiae deletion strains, locus YLR058C, strain SHM2, active compounds read low 1.01 | S. cerevisiae deletion strains, locus YLR102C, strain apc9, active compounds read low 1.02 | S. cerevisiae deletion strains, locus YLR113W, strain HOG1, active compounds read low 0.98 | S. cerevisiae deletion strains, locus YLR221C, strain rsa3, active compounds read low 1 | S. cerevisiae deletion strains, locus YLR258W, strain gsy2, active compounds read low 0.991 | S. cerevisiae deletion strains, locus YLR262C, strain YPT6 (second series), active compounds read low 0.967 | S. cerevisiae deletion strains, locus YLR262C, strain YPT6, active compounds read low 1.08 | S. cerevisiae deletion strains, locus YLR268W, strain sec22, active compounds read low 1.02 | S. cerevisiae deletion strains, locus YLR320W, strain mms22, active compounds read low 0.975 | S. cerevisiae deletion strains, locus YLR330W, strain CHS5, active compounds read low 1.01 | S. cerevisiae deletion strains, locus YLR342W, strain FKS1 (second series), active compounds read low 1.02 | S. cerevisiae deletion strains, locus YLR342W, strain FKS1, active compounds read low 0.989 | S. cerevisiae deletion strains, locus YLR357W, strain rsc2, active compounds read low 0.978 | S. cerevisiae deletion strains, locus YLR370C, strain arc18, active compounds read low 0.98 | S. cerevisiae deletion strains, locus YLR371W, strain rom2, active compounds read low 1.01 | S. cerevisiae deletion strains, locus YLR384C, strain iki3, active compounds read low 0.984 | S. cerevisiae deletion strains, locus YLR418C, strain cdc73, active compounds read low 1.06 | S. cerevisiae deletion strains, locus YML016C, strain PPZ1, active compounds read low 1.02 | S. cerevisiae deletion strains, locus YML032C, strain rad52, active compounds read low 1.02 | S. cerevisiae deletion strains, locus YML120C, strain ndi1, active compounds read low 0.993 | S. cerevisiae deletion strains, locus YML124C, strain tub3, active compounds read low 1.02 | S. cerevisiae deletion strains, locus YMR058W, strain fet3, active compounds read low 0.99 | S. cerevisiae deletion strains, locus YMR078C, strain ctf18, active compounds read low 1.03 | S. cerevisiae deletion strains, locus YMR125W, strain sto1, active compounds read low 0.976 | S. cerevisiae deletion strains, locus YMR129W, active compounds read low 0.979 | S. cerevisiae deletion strains, locus YMR205C, strain PFK2, active compounds read low 0.981 | S. cerevisiae deletion strains, locus YMR223W, strain ubp8, active compounds read low 1.02 | S. cerevisiae deletion strains, locus YMR231W, strain pep5, active compounds read low 0.978 | S. cerevisiae deletion strains, locus YMR263W, strain SAP30, active compounds read low 1.02 | S. cerevisiae deletion strains, locus YMR307W, strain GAS1, active compounds read low 1.04 | S. cerevisiae deletion strains, locus YNL067W, strain RPL9B, active compounds read low 1.01 | S. cerevisiae deletion strains, locus YNL071W, strain lat1, active compounds read low 0.975 | S. cerevisiae deletion strains, locus YNL128W, strain TEP1, active compounds read low 1 | S. cerevisiae deletion strains, locus YNL153C, strain GIM3, active compounds read low 1.01 | S. cerevisiae deletion strains, locus YNL183C, strain NPR1, active compounds read low 0.968 | S. cerevisiae deletion strains, locus YNL209W, strain ssb2, active compounds read low 0.981 | S. cerevisiae deletion strains, locus YNL233W, strain BNI4, active compounds read low 1 | S. cerevisiae deletion strains, locus YNL248C, strain rpa49, active compounds read low 0.986 | S. cerevisiae deletion strains, locus YNL250W, strain rad50, active compounds read low 1.03 | S. cerevisiae deletion strains, locus YNL271C, strain bni1, active compounds read low 1.02 | S. cerevisiae deletion strains, locus YNL298W, strain CLA4, active compounds read low 1.03 | S. cerevisiae deletion strains, locus YNL307C, strain MCK1, active compounds read low 1.02 | S. cerevisiae deletion strains, locus YNL322C, strain KRE1 (second series), active compounds read low 0.982 | S. cerevisiae deletion strains, locus YNL322C, strain KRE1, active compounds read low 1.01 | S. cerevisiae deletion strains, locus YNR049C, strain mso1, active compounds read low 0.985 | S. cerevisiae deletion strains, locus YNR052C, strain pop2, active compounds read low 1.01 | S. cerevisiae deletion strains, locus YOL006C, strain TOP1, active compounds read low 1.03 | S. cerevisiae deletion strains, locus YOL012C, strain htz1 1.2 | S. cerevisiae deletion strains, locus YOL147C, strain pex11, active compounds read low 1.01 | S. cerevisiae deletion strains, locus YOR001W, strain rrp6, active compounds read low 0.997 | S. cerevisiae deletion strains, locus YOR061W, strain CKA2, active compounds read low 1.01 | S. cerevisiae deletion strains, locus YOR069W, strain VPS5, active compounds read low 1 | S. cerevisiae deletion strains, locus YOR070C, strain gyp1, active compounds read low 0.991 | S. cerevisiae deletion strains, locus YOR080W, strain dia2, active compounds read low 0.982 | S. cerevisiae deletion strains, locus YOR083W, strain WHI5, active compounds read low 0.984 | S. cerevisiae deletion strains, locus YOR106W, strain vam3, active compounds read low 1.01 | S. cerevisiae deletion strains, locus YOR136W, strain idh2, active compounds read low 1.02 | S. cerevisiae deletion strains, locus YOR144C, strain elg1, active compounds read low 1.02 | S. cerevisiae deletion strains, locus YOR184W, strain ser1, active compounds read low 1.03 | S. cerevisiae deletion strains, locus YOR231W, strain MKK1, active compounds read low 0.983 | S. cerevisiae deletion strains, locus YOR265W, strain rbl2, active compounds read low 0.979 | S. cerevisiae deletion strains, locus YOR270C, strain vph1, active compounds read low 1.03 | S. cerevisiae deletion strains, locus YOR290C, strain snf2, active compounds read low 0.988 | S. cerevisiae deletion strains, locus YOR316C, strain cot1, active compounds read low 1.02 | S. cerevisiae deletion strains, locus YPL051W, strain arl3, active compounds read low 0.987 | S. cerevisiae deletion strains, locus YPL055C, strain LGE1, active compounds read low 1.02 | S. cerevisiae deletion strains, locus YPL078C, strain atp4, active compounds read low 0.977 | S. cerevisiae deletion strains, locus YPL106C, strain sse1, active compounds read low 0.988 | S. cerevisiae deletion strains, locus YPL240C, strain hsp82, active compounds read low 0.984 | S. cerevisiae deletion strains, locus YPL241C, strain CIN2, active compounds read low 0.999 | S. cerevisiae deletion strains, locus YPL256C, strain CLN2, active compounds read low 0.973 | S. cerevisiae deletion strains, locus YPR119W, strain clb2, active compounds read low 1.01 | S. cerevisiae deletion strains, locus YPR141C, strain kar3, active compounds read low 1.03 | S. cerevisiae deletion strains, locus YPR163C, strain tif3, active compounds read low 1.01 | S. cerevisiae deletion strains, locus YPR167C, strain met16, active compounds read low 1.02 | S. cerevisiae deletion strains, strain wtn01, active compounds read low 1.02 | S. cerevisiae strains, strain wild type, active compounds read low 1.01

From PubChem BioAssay AID1159580 (chemical genetic matrix, 2015)
